“And” between values parts separate entries of the source, which are not always exact repeats. Identical values can stand only once. Screen size: about 70,000 compounds; about 400 (0.57%) were called active. The entries come from a sample that favours actives as a whole. A number with no mark means an inactive call. No stated cut-off is given here; in the data, active means FP signal below about 40; inactive means the rest.
test system: RMI core complex (RMI1/RMI2) binding to FANCM MM2 peptide, human; assay: disruptors of RMI1/RMI2 association with MM2 peptide – biochemical, fluorescence polarization, human, primary screen (AID 1159607); settings: RMI core complex with F-MM2 peptide, at 33 µM, stronger effect = lower value

Compound | FP signal (polarization)
Cc1c(/C=N\Nc2ccc([N+](=O)[O-])cc2)sc2ccccc12 | 64
O=C(NCCn1ncc2c(=O)n(Cc3cccc([N+](=O)[O-])c3)cnc21)C1CC(=O)N(c2ccc(F)cc2)C1 (stereo unspecified) | 71
CCCc1cc(=O)n(CC(=O)Nc2ccccc2F)cn1 | 65
COc1ccc(C)c2sc(N(Cc3cccnc3)C(=O)/C=C/c3ccccc3)nc12 | 55
O=C(CCn1cncn1)N1CCN(C(=O)N2CCOCC2)CC1 | 63
Cc1ccc(S(=O)(=O)Nc2ccc3c(c2)C(=O)NCCO3)c(C)c1 | 64
CC1=NN(CCN2CCCCC2)c2nc3c(c(=O)n(CCN4CCCCC4)c(=O)n3C)n2C1C (stereo unspecified) | 65
COc1ccc(-c2nnc(NC(=O)CSc3ccc(Cl)cc3)s2)cc1 | 67
O=C(Nc1cc(F)ccc1F)N1CCN(c2ccc(-c3ccc4c(c3)OCO4)nn2)CC1 | 123
COCCN1C(=O)C2N=NN(c3ccccc3)C2C1=O (stereo unspecified) | 66
CCCOc1ccc(S(=O)(=O)N2CCN(c3ccc(F)cc3)CC2)cc1C | 66
Cc1ccc(C(=O)CSc2nnc3ccc4ccccc4n23)cc1C | 75
COc1ccc(-c2nnc(NC(=O)c3cc(Cl)sc3Cl)o2)c(OC)c1 | 62
Cc1[nH]c(=O)[nH]c(=O)c1CCC(=O)Nc1ccc(F)c(Cl)c1 | 60
Cc1nnc(SCc2ccccc2[N+](=O)[O-])s1 | 61
Cn1nc(-c2cccc(NC(=O)c3ccccc3C(F)(F)F)c2)ccc1=O | 56
O=C(CC1CCCCN1S(=O)(=O)c1ccc(F)cc1)NCc1ccc2c(c1)OCO2 (stereo unspecified) | 68
Cc1ccc2c(c1)N(C(=O)Cn1nc3ccc(S(=O)(=O)C(C)(C)C)nn3c1=O)CCO2 | 64
CCOC(=O)c1ccc(NC(=O)CSc2nnc(NC(=O)COc3ccc(Cl)cc3Cl)s2)cc1 | 62
COc1ccc(-c2noc(Cn3cnc4c(nnn4Cc4cccc(F)c4)c3=O)n2)cc1 | 76
Cc1nc2sc(C)c(C)n2c(=O)c1NC(=O)c1c(F)cccc1Cl | 66
C=CCn1c(SCC(=O)c2ccc3c(c2)OCO3)nc2scc(-c3ccco3)c2c1=O | 120
COc1ccc(-c2cc(C(F)(F)F)n3nc(C(=O)Nc4cc5c(cc4[N+](=O)[O-])OCCO5)cc3n2)cc1 | 37
COc1ccc(-c2cc(=O)n(CC(=O)N3CCN(c4ccccc4OC)CC3)cn2)cc1 | 65

Compound | FP signal (polarization)
O=C(CSc1nnc(CNC(=O)c2ccc(F)cc2)o1)Nc1ccc2c(c1)OCO2 | 57
CC1CCCCC1NC(=O)C(=O)c1cn(CC(=O)N2CCCCC2)c2ccccc12 (stereo unspecified) | 56
Cc1nc2c(=S)[nH]nc(-c3ccccc3)c2s1 | 68
CSc1cccc(NC(=O)C(=O)NCCc2ccccc2)c1 | 65
CCOC(=O)c1sc(NC(=O)c2ccc(-c3ccccc3)cc2)nc1-c1ccccc1 | 57
Cc1cc(NC(=O)/C=C/c2ccccc2)n(C(C)C)n1 | 67
CCOc1ccc(NC(=O)CC(NCCc2ccc(OC)cc2)C(=O)O)c([N+](=O)[O-])c1 (stereo unspecified) | 51
Cc1nc2c(=O)n(Cc3cccc(F)c3)nc(-c3ccco3)c2s1 | 62
CN(C)c1ccc(CCCNC(=O)COc2ccc(Cl)cc2)cc1 | 69
COc1cccc2cc(-c3cc(=O)oc4cc(OCC(=O)OC(C)(C)C)ccc34)c(=O)oc12 | 67
CSc1ccc2nc(NC(=O)c3ccc(S(=O)(=O)N4CCc5ccccc5C4)cc3)sc2c1 | 70
CC[N+](C)(CC)CCC[n+]1c(-c2ccccc2)c2cc(N)ccc2c2ccc(N)cc21 | -45 (active)
O=C(CSc1nnc(NC(=O)c2c(F)cccc2Cl)s1)Nc1ccc(Br)cc1 | 61
Cc1cccc(NC(=O)Cn2c(C)cc(C)c(-c3nc(-c4ccc(F)cc4)no3)c2=O)c1C | 137
CCOc1ccc(-c2noc(-c3cc(-c4cc(C)ccc4C)n[nH]3)n2)cc1OC | 95
COc1cn(CC(=O)Nc2ccc(C)cc2C)c(CSc2nnnn2C)cc1=O | 52
COc1ccc(N)cc1N1CCCCC1=O | 62
O=C(Nc1cc2ccccc2cc1NC(=O)c1ccc(N2C(=O)CCC2=O)cc1)c1ccc(N2C(=O)CCC2=O)cc1 | 57
CN1C(=O)c2ccc(NC(=O)c3ccn(C)n3)cc2C1=O | 71
Oc1ccc(Br)cc1C=Nc1ccccn1 | 41
O=C(COc1ccc(Cl)cc1Cl)Nc1nnc(SCC(=O)Nc2nnc(-c3cccc([N+](=O)[O-])c3)s2)s1 | 16 (active)
CCN1C(=O)Cc2cc(NC(=O)c3ccc(F)c(F)c3)ccc21 | 68
COc1ccc(-c2nc(NC(=O)c3cccc(NS(=O)(=O)c4ccccc4)c3)sc2C)cc1 | 52
O=C(CSc1nnc(NC(=O)c2ccc(Br)o2)s1)Nc1cc(C(F)(F)F)ccc1Cl | 64

Compound | FP signal (polarization)
COc1ccc(Cl)cc1C(=O)Nc1nnc(-c2cccc([N+](=O)[O-])c2)s1 | 74
CC1=NN(c2ccccc2)C(=O)C1=Cc1c(C)[nH]n(-c2ccccc2)c1=O | 53
Cc1ccc(C)c(NC(=O)CCS(=O)(=O)c2ccccc2)c1 | 70
CC(C)(C)c1cc(NC(=O)CSc2nnc3ccccn23)cc(C(C)(C)C)c1 | 59
CCSc1nnc(NC(=O)c2cc(=O)c(OC)co2)s1 | 64
NC(=O)c1cnn(-c2ccccc2)c1N | 55
CCc1nnc(NC(=O)CSc2ccc3nc(-c4ccccc4)cn3n2)s1 | 55
O=C(NCCN1CCN(c2ccc(F)cc2)CC1)C(=O)NC1CC1 | 62
COc1ccc(CCS(=O)(=O)Nc2ccc3c(c2)N(C)C(=O)C(C)(C)CO3)cc1 | 67
CC(C)Oc1ccc(C(=O)NCC(c2ccsc2)N2CCCCCC2)cc1 (stereo unspecified) | 75
O=C(Nc1ccc(OC(F)(F)F)cc1)c1cnc2sccn2c1=O | 64
CC(=O)c1cccc(NC(=O)CSc2cc(C)c3ccccc3n2)c1 | 77
O=C(Cn1c2c(c(=O)n(C3CCCCC3)c1=O)CCC2)Nc1ccc2c(c1)OCCO2 | 58
Nc1ccc2c(c1)N(C(=O)c1ccccc1)CCC2 | 68
O=C(NCC1CCN(Cc2cccs2)CC1)c1ccco1 | 72
N#CC(C#N)=C1SCN(c2cccc(Cl)c2)CS1 | -20 (active)
CC(C)c1c(O)ccc2c1CCC1[C@@](C)(CO)CCC[C@]21C (stereo partly specified) | 58
CCCC(=O)Nc1cc(-c2cn3nc(OC)ccc3n2)ccc1OC | 70
Cc1cc(-c2nnc(NC(=O)/C=C/c3ccccc3Cl)o2)nn1C | 63
Cn1c(SCC(=O)NCc2ccc(F)cc2)nc2cc(-c3ccccc3)sc2c1=O | 104
COc1ccc(Cl)c2sc(NC(=O)C3CCCN(S(C)(=O)=O)C3)nc12 (stereo unspecified) | 63
CC(=O)c1ccc(NC(=O)CSc2nc(C(F)(F)F)cc(=O)[nH]2)cc1 | 54
Cc1cccn2c(=O)c(/C=C3\SC(=S)N(C)C3=O)c(NCc3ccc4c(c3)OCO4)nc12 | 42
COc1ccc(S(=O)(=O)NNC(=O)CSCc2nc(-c3ccc(Cl)cc3)cs2)cc1 | 78 and 65

Compound | FP signal (polarization)
CN1C(=O)C(C)(C)COc2ccc(NC(=O)c3ccc(Br)cc3)cc21 | 68
O=S(=O)(NCC(c1ccsc1)N1CCOCC1)c1ccc(F)cc1F (stereo unspecified) | 65
CCc1ccccc1NC(=O)C(=O)NCCCN1CCOC(c2ccccc2)C1 (stereo unspecified) | 72
CCc1cc(C(=O)c2ccc(OC)cc2)c(NC(=O)CN2CCN(C)CC2)s1 | 69
COc1ccc2nc(-c3ccc(OC)c(NC(=O)c4ccccc4Cl)c3)cn2n1 | 13 (active)
COc1ccc(S(=O)(=O)Nc2ccccc2C(=O)O)cc1C | 62
Cc1ccc2c(c1)nnc1nnc(SCC(=O)O)n12 | 2 (active)
CCn1cc(C(=O)N2CCN(Cc3cc(C)ccc3C)CC2)c2nn(-c3ccccc3)c(=O)c-2c1 | 64
Cc1ccc(S(=O)(=O)/C(C#N)=C/N2CCN(c3cccc(Cl)c3)CC2)cc1C | 71
COc1ccc(OC)c(Nc2nc(CC(=O)Nc3nc4ccccc4s3)cs2)c1 | 66
O=C(c1cccc(C(F)(F)F)c1)N1CCC(c2nnc(C3CC3)s2)CC1 | 61
C(=N/NC1=NCCN1Cc1ccccc1)/c1ccc2c(c1)OCO2 | 51 and 48
O=C(CN1C(=O)c2ccccc2C1=O)Nc1nnc(-c2ccco2)o1 | 63
O=C(Nc1ccccc1-c1nc2ccccc2s1)c1ccc(Cl)s1 | 60
CC1CCc2c(sc(NC(=O)c3cccc([N+](=O)[O-])c3)c2C#N)C1 (stereo unspecified) | 48
O=C(NCCc1ccccc1)NCC(c1ccsc1)N1CCOCC1 (stereo unspecified) | 64
COc1ccc(-c2csc3c(=O)n(Cc4ccccc4Cl)cnc23)cc1 | 63
O=C1CCc2cc(S(=O)(=O)NCc3ccco3)cc3c2N1CCC3 | 54
CCc1nnc(C2CCN(S(C)(=O)=O)CC2)s1 | 60
CCOC(=O)c1c(NC(=O)c2ccc(C(=O)OC)cc2)sc2c1CCC2 | 75
COc1cn(CC(=O)Nc2cccc(F)c2)c(CN2CCN(c3ccccc3)CC2)cc1=O | 54
COc1ccccc1CCNC(=O)CSc1nnc2ccc(-c3cccnc3)nn12 | 55
CCOC(=O)N1CCc2c(sc(NC(=O)CSc3ccccc3)c2C(N)=O)C1 | 67
COc1ccc(NC(=O)c2c(F)cccc2F)cc1N1CCCCC1=O | 54

Reference: PubChem BioAssay AID1159607 (Small Molecule Screening Facility, UW Madison, 2016)
